{"source": "PubChem BioAssay (Tox21)", "note": "Inconclusive results are not listed. Calls of active or inactive are those of the source. Calls come from the whole dose curve; as a rule, active = well fitted cell-killing curve with a large enough effect in the repeat runs; inconclusive = weak or mixed curves, or effect the other way; inactive = no such curve, though single readings can be large or run the other way. % is set by controls: 0 for no effect and ±100 for the full control effect; potency is the fitted concentration of half-maximal effect.", "data": [{"test": "qHTS assay for identifying genotoxic compounds that show differential cytotoxicity against isogenic chicken DT40 cell lines with known DNA damage response pathways - Rev3 mutant cell line (AID 743014); note: nearly all actives have a fitted effect of over 55% in size", "details": "chicken DT40 Rev3-/- viability, CellTiter-Glo, 40 h; series mostly up to 68.4 µM; activity, negative = cytotoxicity: at the top concentration", "text": "National Center for Advancing Translational Sciences [NCATS]\nNIH Chemical Genomics Center [NCGC]\nU.S. Environmental Protection Agency [EPA]\nNational Institutes of Environmental Health Sciences [NIEHS]\nNational Toxicology Program [NTP]\nU.S. Food and Drug Administration [FDA]\nDNA repair pathways play a critical role in cellular homeostasis by repairing DNA damage induced by endogenous processes and xenobiotics. Isogenic chicken DT40 cell lines deficient in different DNA repair pathways can be used to identify genotoxic compounds and aid in characterizing the nature of the DNA damage induced. Two DNA repair-deficient cell lines with disrupted genes, Rad54/Ku70 or Rev3, were used to screen the Tox21 10K compound library. Possible genotoxicity was based on the presence of a significant increase in cytotoxicity in one or more of the DNA repair-deficient cell lines compared to that observed in the parental DNA repair-proficient cell line. CellTiter Glo viability assay (Promega, Madison, WI) was used to measure cell viability in these cells after compound treatment. This assay includes the data from the Rev3 mutant cell line.\nTox21 Assay Protocol Summary:\n300 DT40 mutant cells in 5 uL/well were dispensed into white, solid-bottom 1536-well plates using a Multidrop Combi (ThermoFisher Scientific, Waltham, MA) dispenser. After the assay plates were incubated at 37 C/5% CO2 for approximately 0.5 hour, 23 nL of compounds dissolved in DMSO, positive controls or DMSO only was transferred into the assay plate by a pintool work station (Kalypsys, San Diego, CA). The assay plates were incubated at 37 C/5% CO2 for 40 hours. After 5 uL per well of CellTiter-Glo reagent was added into each well of the assay plates, the plates were incubated for 30 min at room temperature and the luminescence intensity of the plates was measured using a ViewLux (PerkinElmer, Shelton, CT) plate reader.", "values": [{"smiles": "COc1ccnc(CS(=O)c2nc3cc(OC(F)F)ccc3[nH]2)c1OC", "note": "(stereo not given)", "activity, negative = cytotoxicity": "-9.04% (inactive)"}, {"smiles": "NC(=O)N[C@@H](CCC(=O)O)C(=O)O", "activity, negative = cytotoxicity": "12% (inactive)"}, {"smiles": "CC[N+](CC)(CC(=O)Nc1c(C)cccc1C)Cc1ccccc1", "note": "(tested in a mixture with another compound)", "Potency": "16 µM (active)"}, {"smiles": "CCNS(=O)(=O)c1ccc(C)cc1", "activity, negative = cytotoxicity": "2.71% [at 95 µM] (inactive)"}, {"smiles": "O=C1CCCCCCCCCCCCCCO1", "activity, negative = cytotoxicity": "-15.2% (inactive)"}, {"smiles": "CCCc1ncc(C[n+]2ccccc2C)c(N)n1", "activity, negative = cytotoxicity": "15.5% [at 31.4 µM] (inactive)"}, {"smiles": "CC/C=C\\CCOC(C)OCC", "note": "(stereo not given)", "activity, negative = cytotoxicity": "-20.2% (inactive)"}, {"smiles": "C=C(C)C(=O)OCC1CCCO1", "note": "(stereo not given)", "activity, negative = cytotoxicity": "-10.2% (inactive)"}, {"smiles": "CO[Si](C)(OC)c1ccccc1", "activity, negative = cytotoxicity": "-2.76% (inactive)"}, {"smiles": "CO/N=C(\\C(=O)N[C@@H]1C(=O)N2C(C(=O)O)=C(CSc3nc(=O)c(O)nn3C)CS[C@H]12)c1csc(N)n1", "activity, negative = cytotoxicity": "0.437% (inactive)"}, {"smiles": "NCCCC[C@H](N[C@@H](CCc1ccccc1)C(=O)O)C(=O)N1CCC[C@H]1C(=O)O", "activity, negative = cytotoxicity": "13.1% [at 31.4 µM] (inactive)"}, {"smiles": "Cc1ccnc(NS(=O)(=O)c2ccc(N)cc2)n1", "activity, negative = cytotoxicity": "0.42% [at 31.4 µM] (inactive)"}, {"smiles": "CCCC(C)C(=O)OCC", "note": "(stereo not given)", "activity, negative = cytotoxicity": "-2.55% (inactive)"}, {"smiles": "CCCCCCCCCCCCCCCCCCO", "activity, negative = cytotoxicity": "4.15% (inactive)"}, {"smiles": "CC1=C(C/C=C(\\C)CCC[C@H](C)CCC[C@H](C)CCCC(C)C)C(=O)c2ccccc2C1=O", "activity, negative = cytotoxicity": "0.109% (inactive)"}, {"smiles": "CC(C)CC(C)(N)C#N", "note": "(stereo not given)", "activity, negative = cytotoxicity": "-12.8% [at 95 µM] (inactive)"}, {"smiles": "O=C(O)CC(C(=O)O)S(=O)(=O)O", "note": "(stereo not given)", "Potency": "61.1 µM (active)"}, {"smiles": "COC(=O)C1=C(C)NC(C)=C(C(=O)OC(C)C)C1c1cccc2nonc12", "note": "(stereo not given)", "activity, negative = cytotoxicity": "-3.26% [at 31.4 µM] (inactive)"}, {"smiles": "CCCCCC(=O)OCCc1ccccc1", "activity, negative = cytotoxicity": "-18.3% (inactive)"}, {"smiles": "CCOC(=O)OC(C)OC1=C(C(=O)Nc2ccccn2)N(C)S(=O)(=O)c2ccccc21", "note": "(stereo not given)", "Potency": "1.5 µM (active)"}, {"smiles": "C=CCCCCCCCCC(=O)OCC", "activity, negative = cytotoxicity": "-3.49% (inactive)"}, {"smiles": "NC(=O)N1c2ccccc2CC(=O)c2ccccc21", "Potency": "5.96 µM (active)"}, {"smiles": "CCN[C@H]1C[C@H](C)S(=O)(=O)c2sc(S(N)(=O)=O)cc21", "activity, negative = cytotoxicity": "19.4% (inactive)"}, {"smiles": "CC(C)(C)OC(=O)c1cccc(N)c1", "activity, negative = cytotoxicity": "-0.421% [at 95 µM] (inactive)"}, {"smiles": "CCCCN(CCC(=O)OCC)C(C)=O", "activity, negative = cytotoxicity": "-13.4% (inactive)"}, {"smiles": "CC(C)(C#N)Nc1nc(Cl)nc(NC2CC2)n1", "activity, negative = cytotoxicity": "-18.1% (inactive)"}, {"smiles": "CCCCCC(C)N", "note": "(stereo not given)", "activity, negative = cytotoxicity": "13.8% (inactive)"}, {"smiles": "CC(C)c1ccc2ncccc2c1", "activity, negative = cytotoxicity": "5.84% (inactive)"}, {"smiles": "CC(CO)(CO)[N+](=O)[O-]", "activity, negative = cytotoxicity": "1.39% (inactive)"}, {"smiles": "CC(C)[C@H]1CC[C@@H](C)CC1=O", "activity, negative = cytotoxicity": "-10.9% (inactive)"}, {"smiles": "Cc1ccc(-c2ncc(Cl)cc2-c2ccc(S(C)(=O)=O)cc2)cn1", "activity, negative = cytotoxicity": "-0.446% (inactive)"}, {"smiles": "CCOCC(C)O", "note": "(stereo not given)", "activity, negative = cytotoxicity": "-16.2% (inactive)"}, {"smiles": "[K+]", "activity, negative = cytotoxicity": "-9.21% (inactive)"}, {"smiles": "CN(C)C(=O)Oc1cccc([N+](C)(C)C)c1", "activity, negative = cytotoxicity": "0.654% (inactive)"}, {"smiles": "CN(C)[C@@H]1C(=O)C(C(=O)NCN2CCCC2)=C(O)[C@@]2(O)C(=O)C3=C(O)c4c(O)cccc4[C@@](C)(O)C3C[C@@H]12", "note": "(stereo not given in full)", "Potency": "inactive"}, {"smiles": "Nc1ccn([C@@H]2O[C@H](CO)[C@@H](O)[C@@H]2O)c(=O)n1", "Potency": "0.0433 µM (active)"}, {"smiles": "CC(=O)N[C@H]1[C@H]([C@H](O)[C@H](O)CO)OC(C(=O)O)=C[C@@H]1N=C(N)N", "activity, negative = cytotoxicity": "-1.18% (inactive)"}, {"smiles": "C=C(C)C(=O)OCCOCCOCCOCCOC(=O)C(=C)C", "activity, negative = cytotoxicity": "-14.1% (inactive)"}, {"smiles": "CC1=CCC(O)(C(C)C)CC1", "note": "(stereo not given)", "activity, negative = cytotoxicity": "0.222% (inactive)"}, {"smiles": "CC[N+](CC)(CC)CCOc1cccc(OCC[N+](CC)(CC)CC)c1OCC[N+](CC)(CC)CC", "activity, negative = cytotoxicity": "10.4% (inactive)"}]}]}
